Compound activity (PubChem BioAssay)
In the library only some 4.1% were active in any assay of this set; here they are far more common.
Peg3 prom inh – Peg3 promoter-driven luciferase inhibitors, primary screen, cell-based, HeLa, luciferase luminescence; inhibition, % at 20 µM; HeLa PEG-Prom luciferase reporter, overnight; actives 1.7% (n = 360,000);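 active = inhibition of at least 50% at 20 µM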
LMP1 NFkB inh – EBV LMP1-driven NF-kappaB luciferase reporter inhibitors, primary screen, cell-based, luminescence, single point | AID 504558, 2011 | inhibition, % at 12.5 µM | LMP1-induced NF-kappaB luciferase reporter cells | actives 0.69% (n = 350,000); in the data active = inhibition above about 41%;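 also: 0% = neutral control wells and 100% = reference inhibitor control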
TROY signal inh – inhibitors of TROY-driven NF-kB signaling, primary screen, Q293 LMP1-TROYcd cells, NF-kB luciferase, uHTS. Q293 LMP1-TROYcd NF-kB luciferase reporter, 4 h. inhibition, % at 10 µM. actives 0.98% (n = 360,000). AID 1347056, 2019;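 active = compounds whose plate-normalised and pattern-corrected inhibition of the luciferase reporter signal at the single screening dose is 50% or more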
Shn3 inh set2 – reduction of Shn3 3'UTR firefly luciferase signal, primary screen, Schnurri-3 inhibitor project, cell-based, Clone20 osteoblasts, set 2; Clone20 osteoblast Shn3 3'UTR firefly luciferase, 24 h; inhibition, % at 12.5 µM; actives 0.52% (n = 360,000);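 active = mean inhibition of at least 75% with every replicate also reaching 75%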;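 also: 0% = median of neutral control wells and 100% = pilot-screen positive control compound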
TWEAK Fn14 block – inhibitors of TWEAK-Fn14 signaling, primary screen, luciferase reporter cells, uHTS. TWEAK-stimulated Fn14 reporter cells, luciferase luminescence, 8 h. inhibition, % at 10 µM. actives 2% (n = 360,000); in the data active = inhibition above about 50%
TRPM1 prom inh – inhibitors of MITF-dependent TRPM1 promoter reporter, primary screen, cell-based, SK-MEL-5, single point, luciferase. actives 0.83% (n = 330,000). AID 488899, 2010. inhibition, % at 12.5 µM. SK-MEL-5 TRPM1 promoter luciferase, 24 h;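 active = mean inhibition across replicates of 60% or more, whatever share of single replicates reaches that level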
Numbers without * were called inactive; . = not tested or not shown.

SMILES | Peg3 prom inh | LMP1 NFkB inh | TROY signal inh | Shn3 inh set2 | TWEAK Fn14 block | TRPM1 prom inh
CCc1cc(C(=O)Nc2ncccc2O)sc1C | -15.6 | 46.7* | 27.6 | -15.3 | 45.1 | -3.6
COc1ccccc1NS(=O)(=O)c1cccc(C(=O)N/N=C/c2ccc([N+](=O)[O-])o2)c1 | 14.2 | -55.5 | 8.2 | 52.7 | 9.1 | 86.1*
O=C(N/N=C/c1cn(-c2ccccc2)nc1-c1cc2ccccc2o1)c1cccnc1 | -52.7 | -31.7 | 63.4* | -15.4 | 84.6* | -9.7
Cc1cccc(C(=O)Nc2ccc(C(=O)/C=C/c3ccncc3)cc2)c1 | 102.0* | 38.3 | 57.6* | 84.7 | -13.4 | 54.8
COc1cc2[nH]c(=O)n(CCCCCC(=O)N3CC=C(c4ccccc4)CC3)c(=O)c2cc1OC | 69.5* | 12.1 | 25.8 | 31.5 | 58.7* | 17.1
COc1ccccc1-c1ccc2c(c1)C(C)(Cc1ccc(Cl)c(Cl)c1)C(=O)N2 (stereo not drawn) | 13.7 | . | 1.6 | -22.4 | 17.9 | .
CC(=O)OCC(=O)[C@@]1(O)CC[C@H]2[C@@H]3CCC4=CC(=O)CC[C@]4(C)[C@H]3C(=O)C[C@@]21C | -6.4 | -1.9 | -2.4 | 88.3* | -2.5 | -2.6
O=C(NCCS(=O)(=O)NC1CCCCC1)c1ccc2c(c1)OCO2 | -24.0 | -1.1 | -3.9 | -3.5 | -12.6 | 0.7
C/C(=N\NC(=O)c1nnn(-c2nonc2N)c1CN1CCOCC1)c1ccc(CC(C)C)cc1 | -18.3 | 1.0 | -13.6 | 15.4 | 7.7 | -17.3
Cc1cc(C(=O)Cn2cnc3cc(F)ccc3c2=O)c(C)n1C1CC1 | -247.5 | -21.2 | -24.8 | 92.9* | -19.5 | -70.9
COc1ccc(CCN2C(=O)CC(N3CCN(C/C=C/c4ccccc4)CC3)C2=O)cc1OC (stereo not drawn) | 16.7 | 5.4 | 2.0 | -1.1 | 3.2 | -0.7
O=C(Nc1nc(-c2cc(Cl)sc2Cl)cs1)c1ccc(Br)s1 | 1.3 | 43.6* | 4.7 | -0.8 | 46.6 | -0.4
CCOc1ccccc1N(CC(=O)N1CCCC1)S(C)(=O)=O | 13.7 | 48.7* | 5.7 | -12.5 | 11.1 | 3.3
Cc1cccc2c(N=NC(=O)C(C)n3cnc4ccccc4c3=O)c(O)[nH]c12 (stereo not drawn) | 8.3 | -0.9 | 16.0 | 15.9 | -13.6 | 14.4
N#C/C(=C\Nc1ccc2c(c1)OCCO2)c1nc2ccccc2[nH]1 | -103.5 | -39.0 | 66.4* | . | 61.5* | -77.7
c1nc(N2CCOCC2)c2c3c(sc2n1)CCCC3 | 13.1 | 18.5 | 21.3 | 17.2 | 0.9 | -6.7
Cc1sc2ncnc(N3CCC(C(=O)Nc4cc(S(C)(=O)=O)ccc4Cl)CC3)c2c1C | 32.7 | 11.6 | 41.4 | 13.2 | 36.8 | -2.5
C=CCN1CCC(=O)C(C(=O)OCC)=C1C(=O)OCC | -9.9 | -12.5 | -17.9 | 4.4 | -6.2 | -0.3
CN(CC(=O)N1CCCCCC1)S(=O)(=O)c1ccc(F)cc1 | -99.3 | -10.8 | -5.2 | -44.4 | -13.8 | -32.7
